Laboratory results published in PubChem BioAssay (EPA / NIEHS).
Inconclusive results are not listed. Activity calls are given as the source filed them. How the source made its calls, unless noted: active means hit-call score of the fitted dose curve at least 0.9, where 1 is the maximum; inactive means score below 0.9.

Key:
[1] = CCTE_Harrill_HTTr_Viability_MCF7: CCTE's 6-hour Cell Viability Assessment for the High-Throughput Transcriptomics (HTTr) Platform, in MCF-7 cells cultured in DMEM + 10% fetal bovine serum, Harrill Lab (AID 2284010)
Summary of the method: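 PI exclusion, high-content imaging; 8-pt dilution series, 6 h exposure; bidirectional fit vs DMSO (neg. ctrl/baseline); gain of signal = loss of membrane integrity.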

[2] = CCTE_Harrill_HTTr_Apoptosis_MCF7: CCTE's 6-hour Apoptosis Assessment for the High-Throughput Transcriptomics (HTTr) Platform, in MCF-7 cells cultured in DMEM + 10% fetal bovine serum, Harrill Lab (AID 2284011)
Summary of the method: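 MCF-7 cells in DMEM + 10% fetal bovine serum were exposed to chemicals for 6 hours over an eight-point dilution series. Caspase-3/7 activation was imaged by high content imaging with CellEvent Caspase 3/7 Green; bidirectional fitting used DMSO as baseline.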

[3] = CCTE_Shafer_MEA_acute_spike_number: CCTE's Neural Acute Assay for Total Number of Spikes, Shafer Lab (AID 2284008);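 on AC50: curve fitted for decrease in spike count so AC50 reflects inhibitors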
Summary of the method: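 Primary rat cortical neurons on 16-electrode MEA wells; on DIV 13 or 15, 40-min baseline then 40-min recording with compound (0.03-40 uM) at 37 C. Spikes detected at 8x rms noise; percent change versus baseline, DMSO as negative control.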

[4] = CCTE_Shafer_MEA_acute_burst_number: CCTE's Neural Acute Assay for Single-Electrode Bursts, Shafer Lab (AID 2284013)
Summary of the method: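 Percent change in single-electrode burst number per well, from 40-min recordings taken before and after adding compound (0.03-40 uM) to primary rat cortical neurons on MEA plates at DIV 13 or 15, 37 C.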

[5] = CCTE_Shafer_MEA_acute_burst_duration_mean: CCTE's Neural Acute Assay for Mean Burst Duration, Shafer Lab (AID 2284014);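 further: hits are decreases in mean burst duration relative to DMSO controls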
Summary of the method: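 Rat cortical cultures, DIV 13/15; 40 min baseline, then 40 min with compound (0.03-40 uM), 37 C. Spikes: 300-5000 Hz band-pass, 8x rms threshold. Read-out: % change in mean single-electrode burst duration, DMSO-referenced, loss direction.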

[6] = CCTE_Shafer_MEA_acute_burst_percentage_mean: CCTE's Neural Acute Assay for Percentage of Spikes in a Burst, Shafer Lab (AID 2284017);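 on AC50: curve fitted for loss of signal so potency reflects decreased burst percentage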
Summary of the method: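 Compounds were tested at 0.03-40 uM on primary rat cortical neuron networks grown over microelectrodes, with at least three wells per compound. Spontaneous firing was recorded for 40 min before and 40 min after dosing, and the change in burst percentage was computed per well.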

[7] = CCTE_Shafer_MEA_acute_burst_percentage_std: CCTE's Neural Acute Assay for Standard Deviation of Burst Percentage, Shafer Lab (AID 2284018);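 further: fitted in the negative direction so actives lower burst percentage SD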
Summary of the method: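 Rat primary cortical neurons on 48-well MEAs, DIV 13 or 15, 37 C. 40-min baseline then 40-min recording with compound (0.03-40 uM); well-level SD of per-electrode burst spike percentage, expressed as percent change from baseline.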

[8] = CCTE_Shafer_MEA_acute_per_network_burst_spike_number_mean: CCTE's Neural Acute Assay for Average Number of Spikes in a Network Burst, Shafer Lab (AID 2284019);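 on AC50: curve fitted for loss of signal so actives reduce spikes per network burst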
Summary of the method: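 Rat cortical cultures, DIV 13/15; spike threshold 8x rms noise, 300-5000 Hz band-pass, 12.5 kHz sampling; wells need >/= 10 active electrodes. Compound 0.03-40 uM, 40 min, 37 C; % change vs own baseline, DMSO negative control.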

[9] = CCTE_Shafer_MEA_acute_per_network_burst_electrodes_number_mean: CCTE's Neural Acute Assay for Mean Number of Electrodes in a Network Burst, Shafer Lab (AID 2284021);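 further: curves fitted for decreases only so hits reduce electrodes per burst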
Summary of the method: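 Rat primary cortical neurons on 16-electrode MEA wells were recorded 40 min at baseline on DIV 13 or 15, then 40 min after compound (0.03-40 uM), at 37 C. Value is percent change per well, fitted in loss direction versus DMSO.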

[10] = CCTE_Shafer_MEA_acute_network_burst_percentage: CCTE's Neural Acute Assay for Percentage of Network Bursts, Shafer Lab (AID 2284022);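 further: curves fitted for loss so actives lower network burst percentage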
Summary of the method: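 Primary rat cortical neurons on 16-electrode MEA wells, treated on DIV 13 or 15 with compound (0.03-40 uM); 40-min baseline and 40-min post-exposure recordings at 37 C. Value is percent change in spikes within network bursts versus baseline, DMSO negative control.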

[11] = CCTE_Shafer_MEA_acute_cross_correlation_area: CCTE's Neural Acute Assay for Area of Cross Correlation, Shafer Lab (AID 2284024);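 further: area under pooled inter-electrode spike cross-correlation near zero lag as percent change from own baseline; curves fitted for loss of cross-correlation area so actives lower synchrony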
Summary of the method: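 Primary rat cortical neurons on 48-well MEA plates (16 electrodes/well) were recorded 40 min at baseline on DIV 13 or 15, then 40 min with compound (0.03-40 uM) at 37 C; cross-correlation area expressed as percent change from baseline.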

[12] = CCTE_Shafer_MEA_acute_cross_correlation_HWHM: CCTE's Neural Acute Assay for Cross Correlation at Half Width at Half Maximum, Shafer Lab (AID 2284026);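 further: percent change per well from pre-dose baseline in spike cross-correlogram half width; hits are a decrease in cross-correlogram half width relative to DMSO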
Summary of the method: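 Primary rat cortical neurons on 16-electrode MEA wells; 40-min baseline on DIV 13 or 15, then 40-min recording with compound (0.03-40 uM) at 37 C. HWHM of spike cross-correlogram expressed as percent change from baseline per well, DMSO reference.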

[13] = CCTE_Simmons_MITO_basal_resp_rate: CCTE's HepG2 Seahorse XF Respirometric Screening Assay at Basal Respiratory State, Simmons Lab (AID 2284001); conditions: actives raise or lower the signal
Summary of the method: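 Basal-phase OCR of HepG2 cells on a Seahorse XF96, analysed by bidirectional fit relative to DMSO vehicle; chemicals at 7 concentrations, 125 nM–100 uM final; three biological replicates; fenpyroximate and 2,4-dinitrophenol positive controls.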

[14] = CCTE_Simmons_MITO_max_resp_rate: CCTE's HepG2 Seahorse XF Respirometric Screening Assay at Maximal Respiratory State [uncoupled], Simmons Lab (AID 2284002); conditions: actives raise or lower the signal
Summary of the method: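 HepG2 oxygen consumption was read on a Seahorse XF96 after FCCP uncoupler injection, following test compound injection; 7 concentrations, 125 nM–100 uM final, three biological replicates. Bidirectional fitting against DMSO vehicle baseline.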

[15] = CCTE_Simmons_MITO_inhib_resp_rate: CCTE's HepG2 Seahorse XF Respirometric Screening Assay at Inhibited Respiratory State [full ETC block], Simmons Lab (AID 2284006); conditions: actives raise or lower the signal
Summary of the method: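 OCR read-out in the inhibited phase following rotenone/antimycin A, after compound and FCCP injections, in HepG2 cells. Seven concentrations (125 nM to 100 uM final), three biological replicates, 6-min cycles over 72 min; DMSO baseline.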

[16] = CCTE_Simmons_MITO_viability: CellTiter-Glo Viability Assessment for CCTE's HepG2 Seahorse XF Respirometric Screening Assay [post-hoc], Simmons Lab (AID 2284007; active means hit-call score of the fitted dose curve at least 0.9, where 1 is the maximum)
Summary of the method: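 Luciferase-coupled ATP luminescence, single endpoint. HepG2, post-respirometry. Compound 125 nM–100 uM final, 7 conc., 90 min. n=3 biological, technical singles. DMSO vehicle/baseline; dichlone 10 nM–100 uM, 8 conc., as positive control.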

[17] = CCTE_Harrill_HTTr_CellCount_MCF7: CCTE's Cell Proliferation Assessment for the High-Throughput Transcriptomics (HTTr) Platform, Harrill Lab (AID 2284012; active means hit-call score of the fitted dose curve at least 0.9, where 1 is the maximum;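 further: count of Hoechst-stained nuclei per well by high-content imaging in MCF-7 cells; cells exposed to compound for six hours; intended direction is loss of nuclei count meaning fewer cells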)
Summary of the method: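 Readout: Hoechst nuclear count by high-content imaging. MCF-7, 8-point dilution series, 6 h exposure. Bidirectional fit vs DMSO baseline.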

[18] = target: Estrogen receptor (Homo sapiens) (UniProt P03372); experiment: CCTE_Deisenroth_AIME_96WELL_LUC_Active: CCTE's 96-well Estrogen Receptor Transactivation Assay with AIME metabolic competence (ERTA luciferase; metabolism positive), Deisenroth Lab (AID 2284023; active means hit-call score of the fitted dose curve at least 0.9, where 1 is the maximum)
Summary of the method: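 Metabolism-positive mode: induced rat hepatic S9 in alginate microspheres conditions test solutions (0.002 - 200 uM, 10 points) for 2 hours. VM7Luc4E2 ER luciferase reporter cells then exposed 24 h; positive-direction fit against 17beta-estradiol, n=4 typical.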

[19] = target: Estrogen receptor (Homo sapiens) (UniProt P03372); experiment: CCTE_Deisenroth_AIME_96WELL_LUC_Inactive: CCTE's 96-well Estrogen Receptor Transactivation Assay without AIME metabolic competence (ERTA luciferase; metabolism negative), Deisenroth Lab (AID 2284025; active means hit-call score of the fitted dose curve at least 0.9, where 1 is the maximum)
Summary of the method: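 Metabolism-negative arm: chemicals (0.002–200 uM, 10 points) incubated 2 h with alginate-water microspheres, then medium moved onto VM7Luc4E2 cells for 24 h luciferase read-out. Positive direction vs 17beta-estradiol; n≥4 experiments.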

[20] = CCTE_Deisenroth_AIME_96WELL_CTox_Active: Cytotoxicity Assessment (CTOX) in CCTE's 96-well Estrogen Receptor Transactivation Assay with AIME metabolic competence (metabolism positive), Deisenroth Lab (AID 2284028; active means hit-call score of the fitted dose curve at least 0.9, where 1 is the maximum)
Summary of the method: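 Cytotoxicity in VM7Luc4E2 breast cells after 24 h exposure to medium from a 2 h metabolic pre-incubation with induced rat hepatic S9 in alginate microspheres; fluorescent live-cell protease readout, 10-point series 0.002–200 uM, n=4.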

Measured: AC50

Sequence of Estrogen receptor (Homo sapiens) (P03372 whole entry, looked up): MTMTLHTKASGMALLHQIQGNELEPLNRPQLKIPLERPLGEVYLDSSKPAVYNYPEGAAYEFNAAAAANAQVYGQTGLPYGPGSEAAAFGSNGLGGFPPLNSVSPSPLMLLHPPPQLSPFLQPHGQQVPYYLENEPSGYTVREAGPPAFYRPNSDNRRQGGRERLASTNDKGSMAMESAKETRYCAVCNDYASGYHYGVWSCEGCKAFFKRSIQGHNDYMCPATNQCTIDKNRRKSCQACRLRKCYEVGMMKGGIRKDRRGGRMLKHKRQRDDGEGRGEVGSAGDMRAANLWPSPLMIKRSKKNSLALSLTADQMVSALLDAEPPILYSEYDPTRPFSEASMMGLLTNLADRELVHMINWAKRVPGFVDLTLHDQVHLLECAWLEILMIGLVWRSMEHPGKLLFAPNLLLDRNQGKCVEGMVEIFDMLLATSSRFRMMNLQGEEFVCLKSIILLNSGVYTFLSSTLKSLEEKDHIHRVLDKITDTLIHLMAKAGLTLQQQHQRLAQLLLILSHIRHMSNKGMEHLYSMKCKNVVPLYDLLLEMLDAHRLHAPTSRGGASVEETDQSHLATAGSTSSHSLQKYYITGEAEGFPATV

Cc1ccc(S(=O)(=O)NC(=O)NN2CCCCCC2)cc1
inactive: [1] | [2]

COCc1nnc(-c2ccc[n+]([O-])c2)n1-c1c(Cl)c(Cl)cc2[nH]c(=O)c(=O)[nH]c12
inactive: [3] | [1] | [2] | [4] | [5] | [7] | [9] | [11]
active: [6] 17.2 µM | [8] 4.76 µM | [10] 29.2 µM | [12] 8.51 µM

COc1cc(C(C)C)c2c(c1)S(=O)(=O)N(COc1cc(=O)n3cccc(OCCN4CCCCC4)c3n1)C2=O
active: [5] 5 µM | [7] 7.87 µM | [12] 7.59 µM
inactive: [3] | [1] | [2] | [4] | [6] | [8] | [9] | [10] | [11]

c1ccc2ncccc2c1
inactive: [1] | [2]

O=C1CN(N=Cc2ccc([N+](=O)[O-])o2)C(=O)N1
active: [14] 12.7 µM | [15] 46.8 µM
inactive: [13] | [16] | [1] | [2] | [17]

CCCCC(CC)C(=O)OCCOCCOCCOC(=O)C(CC)CCCC (stereo unspecified)
not listed: [13] | [14] | [15] | [16] | [18] | [19] | [20]
inactive: all other assays above

CC(C)CCCCCCOC(=O)C1CCCCC1C(=O)OCCCCCCC(C)C (stereo unspecified)
inactive: [1] | [2]

OC(CCl)CCl
not listed: [13] | [14] | [15] | [16] | [18] | [19] | [20]
inactive: all other assays above

S=P(N1CC1)(N1CC1)N1CC1
inactive: [1] | [2]

CCN(CC)C(=S)SSC(=S)N(CC)CC
inactive: [13] | [14] | [15] | [16] | [1] | [2] | [17] | [18] | [19] | [20]

CCc1ccc(O)c(C(C)(C)C)c1
active: [3] 0.679 µM | [4] 1.03 µM | [5] 30 µM | [6] 2.12 µM | [7] 20 µM | [8] 35.3 µM | [9] 35 µM
not listed: [18] | [19] | [20]
inactive: all other assays above

c1ccc(C(O[C@@H]2CCCN(CCc3ccc4c(c3)OCO4)C2)c2ccccc2)cc1
active: [8] 4.49 µM
not listed: [13] | [14] | [15] | [16] | [18] | [19] | [20]
inactive: all other assays above

NC(=O)NN=Cc1ccc([N+](=O)[O-])o1
active: [13] 50 µM | [15] 50 µM
inactive: [14] | [16] | [1] | [2]

O=C(NO)C1(NS(=O)(=O)c2ccc(Oc3ccc(F)cc3)cc2)CCOCC1
inactive: [15] | [16] | [1] | [2] | [17]
active: [13] 39.2 µM | [14] 31.2 µM

CCOc1ccc2[nH]cc(C(=O)NCc3ccccc3)c(=O)c2n1
inactive: [13] | [14] | [15] | [16] | [1] | [2] | [17]

O=S(=O)(O)c1ccc(N=Nc2c(O)ccc3cc(S(=O)(=O)O)ccc23)cc1
not listed: [13] | [14] | [15] | [16] | [18] | [19] | [20]
inactive: all other assays above

CCCCCCCC/C=C\CCCCCCCC(=O)OC[C@@H](O)[C@H]1OC[C@H](O)[C@H]1O
not listed: [13] | [14] | [15] | [16] | [18] | [19] | [20]
inactive: all other assays above
